Data on 18 compounds can be found in ChEMBL document CHEMBL2218924, “A broad activity screen in support of a chemogenomic map for kinase signalling research and drug discovery” (Biochem J, 2013).

In assay [1] the target is Platelet-derived growth factor receptor alpha (Homo sapiens) (UniProt P16234). The settings on record: at 1 µM.
Assay [2] shares this target. As to conditions: at 10 µM.
The target of assay [3] is T1, 3-phosphoinositide-dependent protein kinase 1 (Homo sapiens) (UniProt O15530).
T1 sequence (whole entry): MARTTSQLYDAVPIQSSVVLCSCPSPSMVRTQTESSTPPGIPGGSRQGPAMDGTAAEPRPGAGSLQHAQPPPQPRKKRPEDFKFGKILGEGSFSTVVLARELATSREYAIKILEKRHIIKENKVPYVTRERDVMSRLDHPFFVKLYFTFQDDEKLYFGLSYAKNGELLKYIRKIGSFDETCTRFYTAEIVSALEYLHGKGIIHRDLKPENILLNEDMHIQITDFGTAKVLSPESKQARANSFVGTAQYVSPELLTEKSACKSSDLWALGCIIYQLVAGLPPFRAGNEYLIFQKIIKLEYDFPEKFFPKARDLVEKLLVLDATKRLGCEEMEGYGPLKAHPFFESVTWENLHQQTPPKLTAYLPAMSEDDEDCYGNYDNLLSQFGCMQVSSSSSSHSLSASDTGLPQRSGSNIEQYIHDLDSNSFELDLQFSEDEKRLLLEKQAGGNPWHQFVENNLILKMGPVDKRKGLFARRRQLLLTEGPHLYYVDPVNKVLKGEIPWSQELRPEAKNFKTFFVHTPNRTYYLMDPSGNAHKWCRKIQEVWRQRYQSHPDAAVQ
The settings on record: at 1 µM.

Assay [4] concerns the target T1, 3-phosphoinositide-dependent protein kinase 1 (Homo sapiens). The settings on record: at 10 µM.
The target in assay [5] is cAMP-dependent protein kinase catalytic subunit alpha (Homo sapiens) (UniProt P17612). As to conditions: at 1 µM.
The target of assay [6] is RAC-gamma serine/threonine-protein kinase (Homo sapiens) (UniProt Q9Y243). As to conditions: at 1 µM.
Sequence of RAC-gamma serine/threonine-protein kinase (Homo sapiens) (Q9Y243 whole entry): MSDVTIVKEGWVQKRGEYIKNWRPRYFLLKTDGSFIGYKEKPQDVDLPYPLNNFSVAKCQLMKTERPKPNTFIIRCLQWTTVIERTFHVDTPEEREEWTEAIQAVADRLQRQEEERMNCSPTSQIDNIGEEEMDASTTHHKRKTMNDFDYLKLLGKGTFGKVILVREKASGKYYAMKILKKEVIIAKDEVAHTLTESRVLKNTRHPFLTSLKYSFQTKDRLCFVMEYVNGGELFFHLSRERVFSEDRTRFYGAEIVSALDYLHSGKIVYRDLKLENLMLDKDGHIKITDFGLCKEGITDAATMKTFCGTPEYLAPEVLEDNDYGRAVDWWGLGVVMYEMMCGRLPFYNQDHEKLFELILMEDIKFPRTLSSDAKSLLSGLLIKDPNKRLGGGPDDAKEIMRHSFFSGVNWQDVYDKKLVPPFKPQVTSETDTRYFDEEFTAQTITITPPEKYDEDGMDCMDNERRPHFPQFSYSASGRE
Assay [7] shares this target. As to conditions: at 10 µM.
The target of assay [8] is Platelet-derived growth factor receptor beta (Homo sapiens) (UniProt P09619). As to conditions: at 1 µM.
Sequence of Platelet-derived growth factor receptor beta (Homo sapiens) (P09619 whole entry): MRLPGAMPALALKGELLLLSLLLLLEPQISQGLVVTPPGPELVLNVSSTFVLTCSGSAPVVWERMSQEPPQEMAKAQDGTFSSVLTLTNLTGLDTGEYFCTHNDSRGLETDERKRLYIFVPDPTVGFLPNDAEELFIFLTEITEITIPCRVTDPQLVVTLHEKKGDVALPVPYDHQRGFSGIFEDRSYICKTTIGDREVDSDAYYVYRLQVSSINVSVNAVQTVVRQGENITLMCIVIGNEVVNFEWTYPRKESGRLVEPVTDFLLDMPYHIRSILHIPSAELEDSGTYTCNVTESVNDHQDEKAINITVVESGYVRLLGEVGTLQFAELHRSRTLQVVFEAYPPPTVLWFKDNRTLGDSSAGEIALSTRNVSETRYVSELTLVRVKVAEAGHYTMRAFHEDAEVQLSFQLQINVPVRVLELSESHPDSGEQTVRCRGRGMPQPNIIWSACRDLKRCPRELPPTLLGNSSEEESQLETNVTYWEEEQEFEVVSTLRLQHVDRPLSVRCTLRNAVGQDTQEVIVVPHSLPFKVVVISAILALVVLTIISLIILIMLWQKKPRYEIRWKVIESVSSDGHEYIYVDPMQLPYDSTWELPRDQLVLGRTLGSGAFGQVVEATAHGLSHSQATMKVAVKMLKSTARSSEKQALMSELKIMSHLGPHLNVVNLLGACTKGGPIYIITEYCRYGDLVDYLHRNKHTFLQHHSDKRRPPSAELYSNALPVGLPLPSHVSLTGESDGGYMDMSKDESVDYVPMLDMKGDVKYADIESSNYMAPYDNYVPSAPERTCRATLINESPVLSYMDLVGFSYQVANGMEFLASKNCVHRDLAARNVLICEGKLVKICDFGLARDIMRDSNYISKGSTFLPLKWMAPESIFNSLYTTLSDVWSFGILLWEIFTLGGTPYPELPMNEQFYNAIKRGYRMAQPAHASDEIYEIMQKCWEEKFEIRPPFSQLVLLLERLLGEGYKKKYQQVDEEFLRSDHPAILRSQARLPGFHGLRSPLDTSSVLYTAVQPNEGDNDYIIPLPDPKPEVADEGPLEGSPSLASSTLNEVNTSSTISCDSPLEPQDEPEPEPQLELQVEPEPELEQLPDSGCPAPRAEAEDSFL
Assay [9] shares this target. The settings on record: at 10 µM.
Assay [10] concerns the target cAMP-dependent protein kinase catalytic subunit alpha (Homo sapiens) (UniProt P17612). As to conditions: at 10 µM.

Sequence of Platelet-derived growth factor receptor alpha (Homo sapiens) (P16234 whole entry): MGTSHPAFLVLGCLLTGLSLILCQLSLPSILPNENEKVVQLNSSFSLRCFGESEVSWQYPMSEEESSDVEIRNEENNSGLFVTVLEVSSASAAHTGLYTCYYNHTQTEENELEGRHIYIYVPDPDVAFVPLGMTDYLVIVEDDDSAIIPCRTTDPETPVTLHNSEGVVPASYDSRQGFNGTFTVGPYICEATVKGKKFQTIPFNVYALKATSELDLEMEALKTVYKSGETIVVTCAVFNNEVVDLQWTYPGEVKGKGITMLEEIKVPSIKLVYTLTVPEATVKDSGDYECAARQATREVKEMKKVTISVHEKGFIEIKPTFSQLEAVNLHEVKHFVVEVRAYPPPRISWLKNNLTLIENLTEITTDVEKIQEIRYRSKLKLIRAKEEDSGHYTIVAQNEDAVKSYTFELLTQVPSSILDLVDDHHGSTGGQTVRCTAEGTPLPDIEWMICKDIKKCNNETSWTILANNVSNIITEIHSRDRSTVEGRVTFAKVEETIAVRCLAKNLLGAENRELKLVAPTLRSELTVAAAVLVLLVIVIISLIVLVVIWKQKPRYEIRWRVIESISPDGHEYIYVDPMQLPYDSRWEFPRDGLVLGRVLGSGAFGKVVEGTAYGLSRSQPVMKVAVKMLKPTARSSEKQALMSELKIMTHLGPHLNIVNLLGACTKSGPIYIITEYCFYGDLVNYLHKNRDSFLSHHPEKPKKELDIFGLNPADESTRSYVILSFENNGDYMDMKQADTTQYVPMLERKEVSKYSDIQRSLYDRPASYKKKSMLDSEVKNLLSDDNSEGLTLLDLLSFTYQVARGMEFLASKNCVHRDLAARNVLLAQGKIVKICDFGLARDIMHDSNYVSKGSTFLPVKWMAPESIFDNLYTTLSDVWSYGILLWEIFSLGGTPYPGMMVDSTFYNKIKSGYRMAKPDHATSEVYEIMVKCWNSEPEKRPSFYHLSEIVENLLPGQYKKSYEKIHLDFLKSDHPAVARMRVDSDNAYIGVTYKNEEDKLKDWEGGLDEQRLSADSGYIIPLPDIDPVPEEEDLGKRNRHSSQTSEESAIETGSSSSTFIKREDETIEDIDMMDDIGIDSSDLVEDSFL

Turning to `COc1cc2ncnc(N3CCN(C(=O)Nc4ccc(Oc5ccccc5)cc4)CC3)c2cc1OC`, the residual activity in assay [1] stood at 26%; in [2], 6%; in [3], 106%; in assay [4] it was 116%; in assay [5], 102%; in [6] it was 94%. In assay [7], the residual activity amounted to 112%.

On to `O=C1Nc2cc(Br)ccc2/C1=C1/Nc2ccccc2/C1=N\O`, for which the residual activity in assay [1] was determined as 30%; in assay [2], 6%; in [8], 36%; in [9], 11%; in [3], 42%; in assay [4], 37%. The residual activity was 89% in assay [5], 97% in [10], 83% in [6] and 83% in assay [7].

In the case of `Cn1nc2c3c(cccc31)C(=O)c1ccccc1-2`, the residual activity in assay [8] was 91%; in assay [9], 88%; in [3] it was 95%; in assay [4], 74%; in [5], 87%; in assay [10], 90%. For the same compound, the residual activity in assay [6] was determined as 95%; in assay [7], 91%.

As for `c1ccc(-c2n[nH]cc2-c2ccnc3ccccc23)nc1`, the residual activity turned out to be 96% in assay [8]; 109% in [9]; 104% in [3]; 104% in [4]; 93% in [10]; 96% in assay [6]. For the same compound, the residual activity in assay [7] is 96%.

For `Oc1n[nH]c2nnc(-c3c(-c4ccccc4)nn4ccccc34)cc12`, the residual activity in [1] is 103%; in assay [2] it was 110%; in assay [8] it was 103%; in assay [9] it was 110%; in assay [3], 85%; in assay [4], 70%. The residual activity is 86% in [5], 101% in assay [10], 96% in [6] and 84% in assay [7].

Take `CO[C@@H]1[C@H](N(C)C(=O)c2ccccc2)C[C@H]2O[C@]1(C)n1c3ccccc3c3c4c(c5c6ccccc6n2c5c31)C(=O)NC4`: the residual activity in [1] was 54%; in assay [2] it was 32%; in assay [8] it was 46%; in assay [9] it was 25%; in [3] it was 2%; in assay [4] it was 1%. Besides, the values for the residual activity in assay [10], in [6] and in [7] were 10%, 22% and 14%, respectively.

Turning to `COc1ccc(OC)c2c(=S)c3ccccc3[nH]c12`, the residual activity in assay [1] came out at 109%; in [2], 108%; in [8], 99%; in assay [9], 102%; in assay [3], 96%; in assay [4] it was 96%. For the same compound, the residual activity was 87% in assay [5], 94% in assay [10], 89% in assay [6] and 84% in [7].

On to `O=C1NC(=O)c2cc(Nc3ccc(F)cc3)c(Nc3ccc(F)cc3)cc21`, for which the residual activity stood at 115% in assay [1]; 107% in [2]; 109% in assay [8]; 95% in assay [9]; 106% in assay [3]; 110% in [4]. For the same compound, the residual activity was 100% in assay [5], 82% in assay [10], 98% in [6] and 65% in assay [7].

In the case of `Cc1cncc2cccc(S(=O)(=O)N3CCCN(C(=O)CN)C[C@H]3C)c12`, the residual activity in assay [8] is 100%; in assay [9] it was 96%; in assay [5], 69%; in assay [10] it was 59%; in [6] it was 100%; in assay [7], 84%.

For the compound `CC[n+]1c(/C=C/N(C)c2ccccc2)n(-c2ccccc2)c2ccc(-c3nc4ccccc4s3)cc21`, the residual activity is 117% in assay [1]; 94% in [2]; 103% in assay [8]; 125% in [9]; 121% in assay [3]; 149% in assay [4]. In addition, the residual activity was 110% in assay [5], 146% in assay [10], 105% in [6] and 65% in [7].

As for `O=c1cc(-c2cccc3c2Sc2ccccc2S3)oc(N2CCOCC2)c1`, the residual activity stood at 106% in assay [1]; 111% in assay [8]; 92% in assay [9]; 99% in assay [3]; 107% in assay [4]; 102% in assay [5]. Also, the residual activity in assay [10] turned out to be 104%; in assay [6], 106%; in [7], 84%.

For `Oc1ccc(-c2nc(-c3ccc(F)cc3)c(-c3ccncc3)[nH]2)cc1`, the residual activity worked out at 117% in assay [1]; 105% in assay [2]; 111% in assay [8]; 97% in assay [9]; 108% in assay [3]; 94% in assay [4]. Moreover, the residual activity amounted to 107% in [6] and 77% in assay [7].

As to `Cc1cc(Nc2nc(-c3ccccc3)nc3ccccc23)n[nH]1`, the residual activity in [2] was found to be 26%; in [8], 79%; in assay [9] it was 28%; in [3], 94%; in assay [4], 39%; in assay [10] it was 70%. Further, in [7], the residual activity was determined as 46%.

Regarding `COc1cc2ncnc(Nc3ccc(NC(=O)c4ccccc4)cc3)c2cc1OC`, the residual activity came out at 81% in [2]; 102% in [9]; 106% in assay [4]; 71% in assay [5]; 85% in [10]; 102% in [7].

`c1ccc2c(-c3ccncc3)c[nH]c2c1`: the residual activity in [3] was determined as 111%; in assay [4], 110%; in assay [5], 93%; in [10] it was 50%; in [6], 89%; in [7], 76%.

Take `O=C1NC(=O)/C(=C\c2ccc3nccnc3c2)S1`: the residual activity in assay [1] is 116%; in [2], 109%; in [8], 97%; in assay [9], 106%; in assay [3], 111%; in [4], 98%. Also, the residual activity was 71% in assay [5], 70% in [10], 98% in assay [6] and 85% in assay [7].

In the case of `O=C1Nc2ccccc2/C1=C1/Nc2ccccc2/C1=N\OCCC(O)CO` (configuration not stated), the residual activity in [1] was 79%; in assay [2] it was 28%; in [8], 79%; in assay [9] it was 24%; in assay [3] it was 29%; in [4], 6%. The residual activity came to 38% in [10], 80% in assay [6] and 36% in [7].

On to `Cn1cnc2cc3c(Nc4cccc(Br)c4)ncnc3cc21`, for which the residual activity worked out at 108% in [1]; 79% in assay [2]; 103% in [8]; 81% in assay [9]; 106% in assay [3]; 92% in [4]. The residual activity in assay [5] is 99%; in [10] it was 75%; in [6], 101%; in assay [7] it was 96%.

A word on the residual activity: it is the signal under treatment as a percentage of the control signal.
